{
  "source": "paper PMC11006913",
  "assay_in_all_cases": "PBM; 200 nM protein, PBS",
  "conditions_in_all_cases": "dsDNA, one strand shown",
  "key": {"HESX1 [1]": {"target": "HESX1 (Homo sapiens, UniProt Q9UBX0 95-180, R165K)", "sequence (Q9UBX0 95-180 R165K)": "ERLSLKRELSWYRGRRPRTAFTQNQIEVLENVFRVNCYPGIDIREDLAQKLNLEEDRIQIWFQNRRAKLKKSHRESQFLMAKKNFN"}, "HOXB6 [2]": {"target": "HOXB6 (Homo sapiens, UniProt P17509 132-218, K202E)", "sequence (P17509 132-218 K202E)": "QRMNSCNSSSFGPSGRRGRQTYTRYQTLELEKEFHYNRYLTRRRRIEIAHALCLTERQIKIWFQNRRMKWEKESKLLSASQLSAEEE"}, "HESX1 [3]": {"target": "HESX1 (Homo sapiens, UniProt Q9UBX0 95-180)", "sequence (Q9UBX0 95-180)": "as the sequence (Q9UBX0 95-180 R165K) above, with K71R counted along it"}, "HESX1 [4]": {"target": "HESX1 (Homo sapiens, UniProt Q9UBX0 95-180, R109Q)", "sequence (Q9UBX0 95-180 R109Q)": "as the sequence (Q9UBX0 95-180 R165K) above, with R15Q, K71R counted along it"}, "HESX1 [5]": {"target": "HESX1 (Homo sapiens, UniProt Q9UBX0 95-180, P111T)", "sequence (Q9UBX0 95-180 P111T)": "as the sequence (Q9UBX0 95-180 R165K) above, with P17T, K71R counted along it"}, "HESX1 [6]": {"target": "HESX1 (Homo sapiens, UniProt Q9UBX0 95-180, F115L)", "sequence (Q9UBX0 95-180 F115L)": "as the sequence (Q9UBX0 95-180 R165K) above, with F21L, K71R counted along it"}, "NKX3-2 [7]": {"target": "NKX3-2 (Homo sapiens, UniProt P78367 192-278, P234S)", "sequence (P78367 192-278 P234S)": "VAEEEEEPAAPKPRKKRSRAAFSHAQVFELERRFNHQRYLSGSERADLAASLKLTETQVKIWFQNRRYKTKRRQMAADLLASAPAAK"}, "HOXB6 [8]": {"target": "HOXB6 (Homo sapiens, UniProt P17509 132-218)", "sequence (P17509 132-218)": "as the sequence (P17509 132-218 K202E) above, with E71K counted along it"}, "NKX3-2 [9]": {"target": "NKX3-2 (Homo sapiens, UniProt P78367 192-278)", "sequence (P78367 192-278)": "as the sequence (P78367 192-278 P234S) above, with S43P counted along it"}, "PRRX1 [10]": {"target": "PRRX1 (Homo sapiens, UniProt P54821 80-166, F113S)", "sequence (P54821 80-166 F113S)": "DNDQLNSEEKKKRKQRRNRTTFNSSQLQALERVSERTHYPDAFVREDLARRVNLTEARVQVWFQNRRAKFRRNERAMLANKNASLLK"}, "PRRX1 [11]": {"target": "PRRX1 (Homo sapiens, UniProt P54821 80-166)", "sequence (P54821 80-166)": "as the sequence (P54821 80-166 F113S) above, with S34F counted along it"}, "ALX4 [12]": {"target": "ALX4 (Homo sapiens, UniProt Q9H161 200-286)", "sequence (Q9H161 200-286)": "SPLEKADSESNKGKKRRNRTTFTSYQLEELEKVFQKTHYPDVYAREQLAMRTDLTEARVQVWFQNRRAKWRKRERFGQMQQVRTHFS"}, "PAX4 [13]": {"target": "T1, PAX4 (Homo sapiens, UniProt O43316 9-242, R200K)", "T1 sequence": "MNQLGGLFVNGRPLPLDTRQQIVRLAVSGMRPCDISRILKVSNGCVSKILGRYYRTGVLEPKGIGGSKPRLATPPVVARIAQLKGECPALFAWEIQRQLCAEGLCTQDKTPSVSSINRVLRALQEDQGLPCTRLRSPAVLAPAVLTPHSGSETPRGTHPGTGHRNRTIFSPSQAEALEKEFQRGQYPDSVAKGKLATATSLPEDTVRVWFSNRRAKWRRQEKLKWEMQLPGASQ"}, "PAX4 [14]": {"target": "T2, PAX4 (Homo sapiens, UniProt O43316 9-242)", "T2 sequence": "T1 sequence with K192R"}, "ALX4 [15]": {"target": "ALX4 (Homo sapiens, UniProt Q9H161 200-286, Q225E)", "sequence (Q9H161 200-286 Q225E)": "as the sequence (Q9H161 200-286) above, with Q26E counted along it"}, "MSX2 [16]": {"target": "MSX2 (Homo sapiens, UniProt P35548 130-214, R199I)", "sequence (P35548 130-214 R199I)": "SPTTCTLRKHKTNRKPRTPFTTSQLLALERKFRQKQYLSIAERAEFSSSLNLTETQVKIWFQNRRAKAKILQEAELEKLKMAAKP"}, "ALX1 [17]": {"target": "ALX1 (Homo sapiens, UniProt Q15699 118-204, L144V)", "sequence (Q15699 118-204 L144V)": "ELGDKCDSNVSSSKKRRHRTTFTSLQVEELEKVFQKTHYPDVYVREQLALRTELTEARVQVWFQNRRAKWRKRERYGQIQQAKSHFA"}, "ALX3 [18]": {"target": "ALX3 (Homo sapiens, UniProt O95076 139-225, N203Q)", "sequence (O95076 139-225 N203Q)": "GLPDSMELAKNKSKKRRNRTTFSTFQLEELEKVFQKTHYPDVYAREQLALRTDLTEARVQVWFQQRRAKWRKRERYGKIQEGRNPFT"}, "PAX4 [19]": {"target": "T3, PAX4 (Homo sapiens, UniProt O43316 9-242, R200Q)", "T3 sequence": "T1 sequence with K192Q"}, "ALX1 [20]": {"target": "ALX1 (Homo sapiens, UniProt Q15699 118-204, L144R)", "sequence (Q15699 118-204 L144R)": "as the sequence (Q15699 118-204 L144V) above, with V27R counted along it"}, "PAX4 [21]": {"target": "T4, PAX4 (Homo sapiens, UniProt O43316 9-242, F177V)", "T4 sequence": "T1 sequence with F169V, K192R"}, "MSX2 [22]": {"target": "MSX2 (Homo sapiens, UniProt P35548 130-214)", "sequence (P35548 130-214)": "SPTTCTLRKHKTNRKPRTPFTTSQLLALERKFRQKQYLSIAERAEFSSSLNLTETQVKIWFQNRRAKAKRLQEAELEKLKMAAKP"}, "ALX3 [23]": {"target": "ALX3 (Homo sapiens, UniProt O95076 139-225)", "sequence (O95076 139-225)": "as the sequence (O95076 139-225 N203Q) above, with Q65N counted along it"}, "PAX4 [24]": {"target": "T5, PAX4 (Homo sapiens, UniProt O43316 9-242, F177Y)", "T5 sequence": "T1 sequence with F169Y, K192R"}, "PROP1 [25]": {"target": "PROP1 (Homo sapiens, UniProt O75360 56-141)", "sequence (O75360 56-141)": "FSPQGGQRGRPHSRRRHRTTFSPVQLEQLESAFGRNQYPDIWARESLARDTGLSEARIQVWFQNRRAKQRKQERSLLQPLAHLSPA"}, "PROP1 [26]": {"target": "PROP1 (Homo sapiens, UniProt O75360 56-141, R99H)", "sequence (O75360 56-141 R99H)": "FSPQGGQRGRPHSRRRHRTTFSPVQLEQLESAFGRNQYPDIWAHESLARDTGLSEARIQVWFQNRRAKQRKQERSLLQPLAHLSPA"}, "ALX3 [27]": {"target": "ALX3 (Homo sapiens, UniProt O95076 139-225, L168Q)", "sequence (O95076 139-225 L168Q)": "as the sequence (O95076 139-225 N203Q) above, with L30Q, Q65N counted along it"}, "ALX3 [28]": {"target": "ALX3 (Homo sapiens, UniProt O95076 139-225, L168V)", "sequence (O95076 139-225 L168V)": "as the sequence (O95076 139-225 N203Q) above, with L30V, Q65N counted along it"}, "PROP1 [29]": {"target": "PROP1 (Homo sapiens, UniProt O75360 56-141, F88S)", "sequence (O75360 56-141 F88S)": "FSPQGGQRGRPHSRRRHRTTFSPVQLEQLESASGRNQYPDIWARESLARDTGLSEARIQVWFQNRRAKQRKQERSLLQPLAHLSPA"}, "MSX2 [30]": {"target": "MSX2 (Homo sapiens, UniProt P35548 130-214, F161Y)", "sequence (P35548 130-214 F161Y)": "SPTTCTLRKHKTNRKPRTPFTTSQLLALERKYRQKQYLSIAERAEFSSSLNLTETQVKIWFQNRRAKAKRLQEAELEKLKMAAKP"}, "PAX4 [31]": {"target": "T6, PAX4 (Homo sapiens, UniProt O43316 9-242, R227W)", "T6 sequence": "T1 sequence with K192R, R219W"}, "ALX1 [32]": {"target": "ALX1 (Homo sapiens, UniProt Q15699 118-204)", "sequence (Q15699 118-204)": "as the sequence (Q15699 118-204 L144V) above, with V27L counted along it"}, "ALX3 [33]": {"target": "ALX3 (Homo sapiens, UniProt O95076 139-225, N203S)", "sequence (O95076 139-225 N203S)": "as the sequence (O95076 139-225 N203Q) above, with Q65S counted along it"}},
  "note": "Where a chain is given by its changes, count along the chain named.",
  "data": [
    {"sequence": "AGAGGACC", "values": [
      {"measurement": "binding signal", "setting": "HESX1 [1]", "result": "6.6 upbm affinity estimate (log intensity, higher = more binding, comparable within an allelic series)"},
      {"measurement": "binding signal", "setting": "HOXB6 [2]", "result": "9.07 upbm affinity estimate (log intensity, higher = more binding, comparable within an allelic series)"},
      {"measurement": "binding signal", "setting": "HESX1 [3]", "result": "6.46 upbm affinity estimate (log intensity, higher = more binding, comparable within an allelic series)"},
      {"measurement": "binding signal", "setting": "HESX1 [4]", "result": "6.58 upbm affinity estimate (log intensity, higher = more binding, comparable within an allelic series)"},
      {"measurement": "binding signal", "setting": "HESX1 [5]", "result": "6.41 upbm affinity estimate (log intensity, higher = more binding, comparable within an allelic series)"},
      {"measurement": "binding signal", "setting": "HESX1 [6]", "result": "6.55 upbm affinity estimate (log intensity, higher = more binding, comparable within an allelic series)"},
      {"measurement": "binding signal", "setting": "NKX3-2 [7]", "result": "11.8 upbm affinity estimate (log intensity, higher = more binding, comparable within an allelic series)"},
      {"measurement": "binding signal", "setting": "HOXB6 [8]", "result": "8.88 upbm affinity estimate (log intensity, higher = more binding, comparable within an allelic series)"},
      {"measurement": "binding signal", "setting": "NKX3-2 [9]", "result": "11.8 upbm affinity estimate (log intensity, higher = more binding, comparable within an allelic series)"}
    ]},
    {"sequence": "TAAATTCA", "values": [
      {"measurement": "binding signal", "setting": "HESX1 [1]", "result": "7.34 upbm affinity estimate (log intensity, higher = more binding, comparable within an allelic series)"},
      {"measurement": "binding signal", "setting": "HESX1 [3]", "result": "7.46 upbm affinity estimate (log intensity, higher = more binding, comparable within an allelic series)"}
    ]},
    {"sequence": "TATGGTAA", "values": [
      {"measurement": "binding signal", "setting": "HESX1 [1]", "result": "7.45 upbm affinity estimate (log intensity, higher = more binding, comparable within an allelic series)"},
      {"measurement": "binding signal", "setting": "HESX1 [3]", "result": "7.53 upbm affinity estimate (log intensity, higher = more binding, comparable within an allelic series)"}
    ]},
    {"sequence": "CGCCTAGC", "values": [
      {"measurement": "binding signal", "setting": "HESX1 [1]", "result": "6.27 upbm affinity estimate (log intensity, higher = more binding, comparable within an allelic series)"},
      {"measurement": "binding signal", "setting": "PRRX1 [10]", "result": "9.26 upbm affinity estimate (log intensity, higher = more binding, comparable within an allelic series)"},
      {"measurement": "binding signal", "setting": "HESX1 [3]", "result": "6.37 upbm affinity estimate (log intensity, higher = more binding, comparable within an allelic series)"},
      {"measurement": "binding signal", "setting": "HESX1 [4]", "result": "6.4 upbm affinity estimate (log intensity, higher = more binding, comparable within an allelic series)"},
      {"measurement": "binding signal", "setting": "HESX1 [5]", "result": "6.38 upbm affinity estimate (log intensity, higher = more binding, comparable within an allelic series)"},
      {"measurement": "binding signal", "setting": "HESX1 [6]", "result": "6.57 upbm affinity estimate (log intensity, higher = more binding, comparable within an allelic series)"},
      {"measurement": "binding signal", "setting": "NKX3-2 [7]", "result": "10.6 upbm affinity estimate (log intensity, higher = more binding, comparable within an allelic series)"},
      {"measurement": "binding signal", "setting": "PRRX1 [11]", "result": "9.27 upbm affinity estimate (log intensity, higher = more binding, comparable within an allelic series)"},
      {"measurement": "binding signal", "setting": "NKX3-2 [9]", "result": "10.6 upbm affinity estimate (log intensity, higher = more binding, comparable within an allelic series)"}
    ]},
    {"sequence": "AATTATCT", "values": [
      {"measurement": "binding signal", "setting": "HESX1 [1]", "result": "11.8 upbm affinity estimate (log intensity, higher = more binding, comparable within an allelic series)"},
      {"measurement": "binding signal", "setting": "ALX4 [12]", "result": "13.6 upbm affinity estimate (log intensity, higher = more binding, comparable within an allelic series)"},
      {"measurement": "binding signal", "setting": "PAX4 [13]", "result": "11.7 upbm affinity estimate (log intensity, higher = more binding, comparable within an allelic series)"},
      {"measurement": "binding signal", "setting": "PRRX1 [10]", "result": "11.2 upbm affinity estimate (log intensity, higher = more binding, comparable within an allelic series)"},
      {"measurement": "binding signal", "setting": "PAX4 [14]", "result": "12.2 upbm affinity estimate (log intensity, higher = more binding, comparable within an allelic series)"},
      {"measurement": "binding signal", "setting": "ALX4 [15]", "result": "12.7 upbm affinity estimate (log intensity, higher = more binding, comparable within an allelic series)"},
      {"measurement": "binding signal", "setting": "HESX1 [3]", "result": "11.8 upbm affinity estimate (log intensity, higher = more binding, comparable within an allelic series)"},
      {"measurement": "binding signal", "setting": "MSX2 [16]", "result": "12.3 upbm affinity estimate (log intensity, higher = more binding, comparable within an allelic series)"},
      {"measurement": "binding signal", "setting": "ALX1 [17]", "result": "11.6 upbm affinity estimate (log intensity, higher = more binding, comparable within an allelic series)"},
      {"measurement": "binding signal", "setting": "ALX3 [18]", "result": "8.49 upbm affinity estimate (log intensity, higher = more binding, comparable within an allelic series)"},
      {"measurement": "binding signal", "setting": "PAX4 [19]", "result": "11.9 upbm affinity estimate (log intensity, higher = more binding, comparable within an allelic series)"},
      {"measurement": "binding signal", "setting": "ALX1 [20]", "result": "11.3 upbm affinity estimate (log intensity, higher = more binding, comparable within an allelic series)"},
      {"measurement": "binding signal", "setting": "PAX4 [21]", "result": "10.5 upbm affinity estimate (log intensity, higher = more binding, comparable within an allelic series)"},
      {"measurement": "binding signal", "setting": "MSX2 [22]", "result": "13.5 upbm affinity estimate (log intensity, higher = more binding, comparable within an allelic series)"},
      {"measurement": "binding signal", "setting": "ALX3 [23]", "result": "12.4 upbm affinity estimate (log intensity, higher = more binding, comparable within an allelic series)"},
      {"measurement": "binding signal", "setting": "PAX4 [24]", "result": "11 upbm affinity estimate (log intensity, higher = more binding, comparable within an allelic series)"},
      {"measurement": "binding signal", "setting": "PROP1 [25]", "result": "11.1 upbm affinity estimate (log intensity, higher = more binding, comparable within an allelic series)"},
      {"measurement": "binding signal", "setting": "HESX1 [4]", "result": "8.47 upbm affinity estimate (log intensity, higher = more binding, comparable within an allelic series)"},
      {"measurement": "binding signal", "setting": "PROP1 [26]", "result": "10.8 upbm affinity estimate (log intensity, higher = more binding, comparable within an allelic series)"},
      {"measurement": "binding signal", "setting": "ALX3 [27]", "result": "10.3 upbm affinity estimate (log intensity, higher = more binding, comparable within an allelic series)"},
      {"measurement": "binding signal", "setting": "HESX1 [5]", "result": "10.2 upbm affinity estimate (log intensity, higher = more binding, comparable within an allelic series)"},
      {"measurement": "binding signal", "setting": "ALX3 [28]", "result": "9.85 upbm affinity estimate (log intensity, higher = more binding, comparable within an allelic series)"},
      {"measurement": "binding signal", "setting": "PROP1 [29]", "result": "7.79 upbm affinity estimate (log intensity, higher = more binding, comparable within an allelic series)"},
      {"measurement": "binding signal", "setting": "MSX2 [30]", "result": "13 upbm affinity estimate (log intensity, higher = more binding, comparable within an allelic series)"},
      {"measurement": "binding signal", "setting": "HESX1 [6]", "result": "7.77 upbm affinity estimate (log intensity, higher = more binding, comparable within an allelic series)"},
      {"measurement": "binding signal", "setting": "PAX4 [31]", "result": "10.9 upbm affinity estimate (log intensity, higher = more binding, comparable within an allelic series)"},
      {"measurement": "binding signal", "setting": "ALX1 [32]", "result": "12.1 upbm affinity estimate (log intensity, higher = more binding, comparable within an allelic series)"},
      {"measurement": "binding signal", "setting": "ALX3 [33]", "result": "8.6 upbm affinity estimate (log intensity, higher = more binding, comparable within an allelic series)"},
      {"measurement": "binding signal", "setting": "PRRX1 [11]", "result": "13.2 upbm affinity estimate (log intensity, higher = more binding, comparable within an allelic series)"}
    ]}
  ]
}
